FLuc modulator: counter-screen for miR-21 project: firefly luciferase inhibitors or activators; actives 6.9% (n = 360,000); purified FLuc, Km substrates, luminescence inhibition; P08659; Potency, µM (series often up to 57.5 µM), without a hit: at the top dose activity change, negative = inhibition, most hits filed as inhibitors;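 note: plate controls were vehicle for no effect and reference inhibitor for full effect; nearly all actives have a fitted effect of over 55% in size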
Target sequence (P08659 whole entry, looked up): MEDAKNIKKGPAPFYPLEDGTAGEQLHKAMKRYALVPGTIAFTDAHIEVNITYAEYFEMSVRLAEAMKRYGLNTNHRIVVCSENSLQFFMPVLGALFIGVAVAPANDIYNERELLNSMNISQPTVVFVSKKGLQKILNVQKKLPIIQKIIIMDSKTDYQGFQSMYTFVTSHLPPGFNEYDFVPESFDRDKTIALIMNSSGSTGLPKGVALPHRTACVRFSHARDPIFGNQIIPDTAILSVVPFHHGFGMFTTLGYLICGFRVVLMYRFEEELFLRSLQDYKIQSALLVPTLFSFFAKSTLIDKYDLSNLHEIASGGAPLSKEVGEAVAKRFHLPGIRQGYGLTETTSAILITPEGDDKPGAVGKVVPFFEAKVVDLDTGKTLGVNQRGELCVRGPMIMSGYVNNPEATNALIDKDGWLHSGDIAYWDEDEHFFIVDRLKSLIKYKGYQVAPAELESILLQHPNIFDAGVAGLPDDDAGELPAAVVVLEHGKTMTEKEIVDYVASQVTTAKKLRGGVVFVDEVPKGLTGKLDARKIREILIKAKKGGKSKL
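Purified P. pyralis luciferase (10nM final) with 10uM D-luciferin and 10uM ATP (Km levels) in 50mM Tris acetate pH 7.5, 10mM Mg acetate, 0.01% Tween-20, 0.05% BSA; qHTS 6-point titration, ~60 µM downward; luminescence read.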
Rab9 prom act: activates the Rab9 promoter; Huh7 Rab9 promoter-luciferase reporter, luminescence, 24 h; Potency, µM (series often up to 9.22 µM), for the others: at the highest dose activation, negative = inhibition, hits mostly activators; actives 2.8% (n = 320,000); AID 485297; note: % of control where 0% means no effect; nearly all actives have a fitted effect of over 60% in size
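Luminescence read-out: Huh7 cells stably expressing Rab9-luciferase, treated 24 h with compound at 37 °C, then lysed with luciferase reagent for 10 min at ambient before reading.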
SMN2 splice up: SMN2 splice variant enhancement; Potency, µM (highest dose often 46.1 µM), without a hit: at the highest dose activity change, positive = activation, usual class: activators; AID 1458; actives 2.8% (n = 210,000); HEK293 SMN2-luciferase splicing reporter, luminescence, 30-36 h; note: % of control where 0% means no effect; nearly all actives have a fitted effect of over 55% in size
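HEK293 cells carry an SMN2 […]–luciferase reporter in which exon 7 inclusion puts luciferase in frame. Cells were plated 10-12 h before compound addition, then incubated 30-36 h at 37C. ONE-Glo luminescence was read; sodium butyrate at 4.5 mM final served as control.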
Luc counter: blocks Kinase-Glo luciferase, a counter-screen artifact; Q27757; Kinase-Glo luciferase, ATP luminescence, 8 min; Potency, µM (doses to about 38.3 µM), without a hit: top-dose activity change, negative = inhibition, most hits filed as inhibitors; actives 0.28% (n = 200,000); note: % is set by controls: 0 for no effect and ±100 for the full control effect; nearly all actives have a fitted effect of over 60% in size
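Compounds were added to a substrate mix at pH 7.2 (50 mM imidazole, 10 uM ATP, within the enzyme's linear range), followed by Kinase-Glo detection reagent; luminescence was measured after 8 minutes at ambient temperature.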
NPC1 prom act: NPC1 promoter activation | Huh7 NPC1 promoter luciferase reporter, 24 h | Potency, µM (doses to about 9.22 µM), for inactives: at the top dose activation, actives largely listed as activators | actives 2.4% (n = 320,000) | AID 485313; note: % of control where 0% means no effect; nearly all actives have a fitted effect of over 60% in size
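In 1536-well qHTS, Huh7 cells harboring an NPC1 promoter–luciferase construct received compound for 24 h; activation was quantified by luminescence following luciferase reagent addition.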
ELG1 genotox: genotoxicity induction in ELG1-luciferase HEK293T cells; HEK293T ELG1-luciferase reporter, luminescence, 16 h; Potency, µM (highest dose often 46 µM), for inactives: top-dose activity change, positive = activation, usual class: activators; actives 1.3% (n = 330,000); AID 504466; note: % of control where 0% means no effect; nearly all actives have a fitted effect of over 60% in size
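Cells (2,000/well) expressing the ELG1-luciferase fusion are dosed by pin tool and kept 16 hr at 37 °C, 5% CO2. Signal comes from ONE-Glo luciferase reagent after 30 min at room temperature.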
Starred values were filed as active, the others as inactive; ? = inconclusive; . = not tested or not shown; [ ] = remark or other dose. Rows were chosen to be rich in hits. Some 7.3% of all compounds tested hit in one or more screens of this group. Calls come from the whole dose curve; as a rule, active = well fitted curve in the direction sought with a large enough effect; inconclusive = small, poorly fitted or top-dose-only effect, or another doubt; inactive = no such curve, though single readings can be large; an effect the other way counts as inactive or inconclusive. Potency is the fitted concentration of half-maximal effect.

SMILES | FLuc modulator | Rab9 prom act | SMN2 splice up | Luc counter | NPC1 prom act | ELG1 genotox
CCN1CCN(Cc2ccccc2NC(=O)Nc2ccc(C)cc2)CC1 | 24µM* | 4µM* | ? | -1% | ? | 10µM*
Cc1ccccc1SCCNC(=O)c1ccccc1Br | 24µM* | ? | 27% | 2% | 22% | 18%
Cc1cccc2nc(C(=O)Nc3cccc(C(=O)NC4CC4)c3)cn12 | 2.4µM* | 3.2µM* | . | . | ? | 11%
O=C(c1cccc(N2C(=O)C3C4C=CC(C4)C3C2=O)c1)N1CCN(c2ccc(F)cc2)CC1 (stereo unspecified) | 0% | -8% | . | . | 2% | -6%
O=C(Nc1ccn(-c2ccccc2)n1)c1ccc(Cl)cc1 | 13µM* | 16% | 7%[1.84 µM] | -4% | 13% | 10%
Cc1c(/C(O)=C2/C(=O)C(=O)N(CCN3CCOCC3)C2c2cccs2)cnn1-c1ccccc1 (stereo unspecified) | 9.5µM* | 1.3µM* | ? | -3% | 4.5µM* | 1.8µM*
O=C(Nc1nccs1)c1csc2c1CCCC2 | 13µM* | 28% | 26% | 0% | 28% | 8%
CC(C)(C)c1ccc(C(=O)Nc2ccc(NC(=O)c3ccc(Cl)c(Cl)c3)cc2)cc1 | 1% | . | -8% | . | . | .
COc1cccc(-c2nc(-c3ccccc3)no2)c1 | ? | ? | 11µM* | -9% | ? | ?
Cc1cccc(C(=O)N2CCc3cc(-c4csc(NC(=O)CN5CCCC5)n4)ccc32)c1 | ? | -2% | . | . | -3% | -23%
COC(=O)Cc1ccc(NC(=S)N2CCN(c3ccc(OC)cc3)CC2)cc1 | 5% | -2% | -46% | 4% | -2% | -4%
Cc1cc(S(=O)(=O)Nc2ccccc2C(=O)O)ccc1Cl | ? | 2% | 4% | 1% | 0% | 9%
Cc1ccsc1C1C(C(=O)O)c2ccccc2C(=O)N1C (stereo unspecified) | 0% | 1% | -1% | -5% | 0% | 0%
Cc1ccc(C(=O)CSc2ccc(-c3ccncc3)nn2)cc1 | -3% | -10% | -10% | -3% | -13% | -7%
CN(C(=O)COC(=O)COc1ccc2ccccc2c1)c1c(N)n(Cc2ccccc2)c(=O)[nH]c1=O | 3% | -3% | . | . | -4% | -1%
CC(/C=C1\SC(=S)N(CC(=O)O)C1=O)=C\c1ccccc1 | 17µM* | 21% | . | . | ? | 16%
COc1cccc(-n2nc3c(=S)[nH]nc(C)c3c2C)c1 | 3% | -5% | ? | -3% | 8% | 9%
CCn1c(C)nc2cc(C(=O)N/N=C/c3cccc(O)c3O)ccc21 | 8.5µM* | -13% | . | . | -19% | ?
CCCc1cc(=O)[nH]c2nnc(SCC(=O)Nc3ccc(NC(C)=O)cc3)n12 | -2% | 1% | . | . | 2% | -2%
CC(=O)Nc1c(-c2ccc3ccccc3c2)nc2ccccn12 | 1.9µM* | ? | . | . | ? | 21µM*
CCCCNC(=O)c1cc(-c2ccc(OC)cc2)on1 | 8.5µM* | 3.2µM* | 14µM* | -4% | 4µM* | 8.2µM*
CNCc1c(OCc2ccccc2F)ccc2ccccc12 | -1% | -8% | -32% | 1% | -10% | -14%
CN1CCc2c(sc(NC(=O)C3COc4ccccc4O3)c2C(N)=O)C1 (stereo unspecified) | -11% | ? | . | . | ? | 23µM*
COc1ccc2sc3ccccc3c(=O)c2c1 | 6.7µM* | ? | 15% | -13% | ? | ?
COc1ccccc1OCC(=O)N/N=C1\CCc2ccccc21 | 21µM* | 2.8µM* | . | -3% | 26% | 8.2µM*
SMILES | FLuc modulator | Rab9 prom act | SMN2 splice up | Luc counter | NPC1 prom act | ELG1 genotox
Cc1nc2nc(-c3ccccc3)cc(=O)n2[nH]1 | 7.6µM* | 17% | ? | -20% | 17% | ?
Cc1ccc(-c2nc(C#N)c(NCc3ccco3)o2)cc1 | 4.8µM* | ? | ? | -1% | ? | 5.8µM*
COc1ccc(CN(CC(=O)NC2CCCC2)C(=O)CCC(=O)Nc2nccs2)cc1 | 0% | -3% | . | . | 0% | -4%
C=CCNc1ncnc2c1cnn2-c1ccc(Cl)cc1 | 0.85µM* | 1.1µM* | 2.8µM* | -2% | 0.89µM* | 1.8µM*
CC(=O)Nc1ccc(NC(=O)CSc2nccn2Cc2ccc3c(c2)OCO3)cc1 | -8% | . | . | . | . | .
COc1cccc(NC(=O)COC(=O)c2ccccc2F)c1 | 12µM* | 1% | 10% | 0% | -1% | -1%
Clc1ccc(SCc2cc(-c3ccccc3)no2)cc1 | ? | 21% | -18% | 1% | 14% | -2%
C=CCn1c(SCC(=O)Nc2cc(C)on2)nc2sc3c(c2c1=O)CCCC3 | -1% | -1% | 13µM* | -3% | -1% | -1%
CCOc1cc(NC(=S)Nc2cccc(OC)c2)c(OCC)cc1NC(=O)C1CC1 | 15µM* | 2% | 20% | -3% | -2% | -8%
O=C(c1cc(-c2ccccc2)on1)N1CCN(c2ccccc2)CC1 | 24µM* | -2% | . | . | 1% | -5%
N=C1C(c2nc3ccccc3[nH]2)=C(O)CN1C1CCCCC1 | ? | 2µM* | . | . | 3.2µM* | ?
Nc1ccc[n+](CC(=O)c2ccccc2)c1 | 5% | 4% | . | . | -3% | 0%
CCOC(=O)CCSc1nc(C)c2cc(OC)ccc2n1 | 13µM* | ? | 12% | -1% | ? | ?
CCCN=C1N(CC)C[C@@H]2[C@@H]3C(=O)N(C)C(=O)[C@@H]3[C@](C)(C(=O)OC)N12 | . | . | . | . | . | 9%
NC(=S)N/N=C/c1ccc(-c2ccc(SC(F)F)cc2)o1 | 24µM* | 0% | . | . | 0% | -4%
CCOC(=O)c1ccccc1OCc1cc(/C=N/NC(=O)c2cccnc2)ccc1OC | -1% | -2% | . | . | -3% | -14%
COc1cccc(/C=N/NC(=O)c2cc(-c3ccccn3)nc3ccccc23)c1O | ? | -33% | . | . | -34% | 5%
COc1cc(/C=N/NC(=O)CSCc2ccc([N+](=O)[O-])cc2)cc(OC)c1OC | 2% | -1% | -7% | 5% | -5% | -5%
Cc1cccc(Cn2c(SCc3ccc(C(=O)NC4CCCCC4)cc3)nc3ccncc32)c1 | -12% | . | -11% | . | . | .
CN1/C(=C\C(=O)COC(=O)CNC(=O)c2ccc3ccccc3c2)C(C)(C)c2ccccc21 | -12% | -6% | -20% | -1% | -1% | -5%
CCn1c(=O)c(=O)n(CC)c2cc(N3CCCCC3)c(NC(=O)c3ccc(OC)c(OC)c3)cc21 | 4% | . | 3% | . | . | .
O=C(Nc1nc2cc3c(cc2s1)OCCO3)c1cccc(N2C(=O)CCC2=O)c1 | 0.76µM* | ? | . | . | ? | 9%
COc1cccc(-c2nnc(NC(=O)c3ccco3)s2)c1 | 7.6µM* | 2.2µM* | . | . | 2.2µM* | 16µM*
COCCCNC(=O)CNC(=O)c1nn(-c2ccc(OC)c(Cl)c2)c(=O)c2ccccc12 | -2% | 0% | . | . | -2% | 0%
C=C(C)C1CC=C(C)/C(=N/NC(=O)c2cccs2)C1 (stereo unspecified) | 4.8µM* | ? | ? | 2% | ? | ?
COc1cccc(/C=C/c2ccc3cccc(O)c3n2)c1 | 1.5µM* | 17% | . | . | ? | 23µM*

Screening results (PubChem BioAssay)
